The text below walks through data of PubChem BioAssay (NCI).

This is part of a sample that, as a whole, favours compounds with a hit. Of some 83,000 tested, about 20% had one in any assay.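 48-hour exposure, single concentration, 96-well plates; percent growth endpoint where 0 means no net growth. Active: below 10.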 Values without a mark were called inactive. Calls of active or inactive are those of the source.

Among the test systems are HCT-15 colon; HT29 colon; SNB-75 CNS; SNB-19 CNS; U251 CNS; PC-3 prostate; SK-MEL-5 melanoma; UACC-62 melanoma; LOX IMVI melanoma; SK-MEL-28 melanoma.
Assay in all cases: NCI-60 one-dose screen, 48 h (100 = growth as untreated, 0 = no growth, -100 = all killed)
Details in all cases: 10 µM unless noted

Take `C=C1CC[C@H](C(C)C)[C@@H]2[C@H]1[C@H]1CC(=C)[C@@H](O)CC[C@@](C)(O)[C@@H]2O1`: the growth is 107% with HCT-15 colon; 101% with HT29 colon; 88.1% in the test with SNB-75 CNS; 91.5% in the test with SNB-19 CNS; 106% in the test with U251 CNS; 89.9% in the test on PC-3 prostate. The growth in the test on SK-MEL-5 melanoma was 100%; in the test on UACC-62 melanoma, 92.8%; in the test on LOX IMVI melanoma, 93.8%; with SK-MEL-28 melanoma it was 105%.
On to `O=C(Nc1c2ccccc2nc2ccccc12)c1ccccc1CN1C(=O)c2ccccc2C1=O`, for which the growth is 19.2% in the test with HCT-15 colon; 11.2% with HT29 colon; 60.1% in the test with SNB-75 CNS; 32.9% with SNB-19 CNS; 27.1% in the test with U251 CNS; 37.2% with PC-3 prostate. The growth in the test with SK-MEL-5 melanoma was 39.5%; in the test on UACC-62 melanoma, 58.8%; in the test on LOX IMVI melanoma it was 22%; with SK-MEL-28 melanoma, 56.7%.
Regarding `CN(C(=O)NCc1cccc(F)c1Cl)[C@H](COC(=O)Nc1cc2ccccc2cn1)CC(O)CO` (stereo not given in full), the growth with HCT-15 colon was 101%; in the test with HT29 colon, 99.4%; in the test with SNB-75 CNS it was -21.4% (active); in the test with SNB-19 CNS, 97.2%; in the test with U251 CNS it was 74%; in the test with PC-3 prostate, 80.8%. Further, the growth with SK-MEL-5 melanoma is 103%; in the test with UACC-62 melanoma, 106%; in the test with LOX IMVI melanoma, 61.9%; in the test with SK-MEL-28 melanoma it was 119%.
As to `COc1cccc(Cc2cc(-c3ccccc3)nn(CC(=O)c3ccccc3)c2=O)c1`, the growth in the test with HCT-15 colon was 20.2%; in the test on HT29 colon it was 36.6%; with SNB-75 CNS, 50.9%; in the test on SNB-19 CNS, 58%; in the test on U251 CNS, 37.1%; with PC-3 prostate it was 41.4%. For the same compound, the growth is 39.4% in the test on SK-MEL-5 melanoma, 45.9% in the test on UACC-62 melanoma, 11.8% in the test with LOX IMVI melanoma and 73.2% in the test on SK-MEL-28 melanoma.
On to `O=C(CSc1nc2ccccc2[nH]1)Nc1cccc(Cl)c1`, for which the growth with HCT-15 colon was 109%; in the test on HT29 colon, 112%; with SNB-75 CNS, 81.6%; in the test with SNB-19 CNS, 91.4%; in the test with U251 CNS it was 104%; in the test with PC-3 prostate, 99.3%. The growth in the test with SK-MEL-5 melanoma is 104%; in the test on UACC-62 melanoma, 87.6%; in the test with LOX IMVI melanoma, 99.6%; with SK-MEL-28 melanoma, 106%.
Turning to `COc1cc(/C=C2\C(=O)Nc3ccc(Br)cc32)cc(OC)c1OC`, the growth with HCT-15 colon was 38.6%; in the test with HT29 colon it was 24.4%; in the test on SNB-75 CNS, 36.5%; with SNB-19 CNS, 81%; with U251 CNS, 51%; with PC-3 prostate it was 60.4%. Besides, the growth in the test with SK-MEL-5 melanoma was 56.9%; with UACC-62 melanoma it was 51.6%; in the test with LOX IMVI melanoma it was 57.2%; in the test on SK-MEL-28 melanoma, 80.2%.
On to `CS(=O)(=O)Nc1cc(-c2ccc3ncnc(Nc4cccc(Cl)c4F)c3c2)cnc1Cl`, for which the growth with HCT-15 colon was 41.9%; in the test with HT29 colon it was 47.6%; in the test on SNB-75 CNS it was 9.28% (active); in the test on SNB-19 CNS, 46.4%; in the test on U251 CNS, 33.6%; with PC-3 prostate, 41.4%. In addition, the growth in the test on SK-MEL-5 melanoma was 24.7%; in the test with UACC-62 melanoma it was 8.37% (active); in the test on LOX IMVI melanoma it was 4.21% (active); in the test on SK-MEL-28 melanoma it was 24.6%.
`Oc1ccc(C#CCOc2ccccc2)cc1CNCCN(Cc1ccccn1)Cc1ccccn1`: the growth is 4.51% (active) in the test on HCT-15 colon; 25.5% in the test on HT29 colon; 25.6% with SNB-75 CNS; 20.7% with SNB-19 CNS; 7.44% (active) with U251 CNS; 27.7% in the test on PC-3 prostate. Also, the growth with SK-MEL-5 melanoma is 1.89% (active); with UACC-62 melanoma, 9.83% (active); in the test with LOX IMVI melanoma, 3.51% (active); in the test with SK-MEL-28 melanoma it was 32.9%.
With `COc1ccc(/C=N/Nc2cc(=O)[nH]c3ccc(Cl)cc23)cc1`, the growth is 39.5% in the test on HCT-15 colon; 3.92% (active) in the test with HT29 colon; 99% with SNB-75 CNS; 85.8% in the test on SNB-19 CNS; 28.9% in the test with U251 CNS; 59.1% with PC-3 prostate. In addition, the growth in the test with SK-MEL-5 melanoma was 38.2%; in the test on UACC-62 melanoma, 77.3%; with LOX IMVI melanoma, 37.2%; in the test on SK-MEL-28 melanoma, 87.2%.
In the case of `CN1CCN(c2ccc(-c3cnc4c(-c5csc6ccccc56)cnn4c3)cc2)CC1`, the growth is -4.7% (active) with HCT-15 colon; -40.4% (active) in the test with HT29 colon; -54.4% (active) in the test on SNB-75 CNS; 13.3% in the test with SNB-19 CNS; -87.3% (active) with U251 CNS; -12.4% (active) in the test on PC-3 prostate. For the same compound, the growth with SK-MEL-5 melanoma is -100% (active); with UACC-62 melanoma, -2.26% (active); in the test on LOX IMVI melanoma it was -91.2% (active); in the test on SK-MEL-28 melanoma, -7.59% (active).
On to `O=C(Nc1ccc(F)cc1F)c1cc(F)ccc1O`, for which the growth in the test with HCT-15 colon is 12.4%; in the test with HT29 colon it was 93.4%; in the test with SNB-75 CNS, 10.6%; in the test with SNB-19 CNS it was 10.7%; in the test with U251 CNS it was 10.6%; in the test on PC-3 prostate, 13.5%. The growth in the test with SK-MEL-5 melanoma was -59.1% (active); in the test with UACC-62 melanoma, -0.318% (active); in the test with LOX IMVI melanoma, 9.88% (active); in the test with SK-MEL-28 melanoma it was 21.9%.
In the case of `CCOC(=O)c1cn2ncnc(Oc3ccc(NC(=O)NCCN4CCN(C)CC4)c(Cl)c3)c2c1C`, the growth was 39.6% in the test on HCT-15 colon; 19.7% with HT29 colon; 86.3% with SNB-75 CNS; 87.7% with SNB-19 CNS; 63.3% in the test with U251 CNS; 50.5% in the test with PC-3 prostate. Also, the growth in the test on SK-MEL-5 melanoma was 47.6%; in the test with UACC-62 melanoma, 34%; with LOX IMVI melanoma, 66.2%; in the test with SK-MEL-28 melanoma, 13.3%.
Turning to `Clc1ccc(C(/C=C/c2sc(Cl)nc2Cl)=N/Nc2cc(Cl)cc(Cl)c2)cc1`, the growth in the test on HCT-15 colon is 105%; in the test with HT29 colon, 103%; with SNB-75 CNS, 101%; in the test with SNB-19 CNS it was 96.4%; in the test with U251 CNS, 101%; with PC-3 prostate, 96.7%. Besides, the growth was 103% with SK-MEL-5 melanoma, 88.6% in the test on UACC-62 melanoma, 98.4% in the test with LOX IMVI melanoma and 105% in the test with SK-MEL-28 melanoma.
Regarding `COc1ccc(S(=O)(=O)n2cc(C3OC(c4cc(OC)c(OC)c(OC)c4)=NN3C(C)=O)c3ccccc32)cc1OC` (stereo not given), the growth in the test on HCT-15 colon is 81.8%; in the test on HT29 colon, 110%; with SNB-75 CNS it was 86%; in the test on SNB-19 CNS, 85.7%; in the test with U251 CNS it was 97.7%; in the test on PC-3 prostate it was 80.3%. For the same compound, the growth in the test with SK-MEL-5 melanoma was 76.4%; with UACC-62 melanoma it was 72.8%; with LOX IMVI melanoma, 78.4%; with SK-MEL-28 melanoma, 110%.
